Data on 30 molecules can be found in PubChem BioAssay (NCATS).

Inconclusive results are not listed. Where a call stands in place of a potency, no number is given. The source made the active and inactive calls. Unless noted, calls follow the shape of the dose curve; as a rule, active = well fitted curve in the direction sought with a large enough effect in the repeat runs; inconclusive = weak or mixed curves; inactive = no such curve, though single readings can be large; an effect the other way counts as inactive or inconclusive.

Chain of Cytochrome P450 2C9 (Homo sapiens) (P11712 whole entry, looked up): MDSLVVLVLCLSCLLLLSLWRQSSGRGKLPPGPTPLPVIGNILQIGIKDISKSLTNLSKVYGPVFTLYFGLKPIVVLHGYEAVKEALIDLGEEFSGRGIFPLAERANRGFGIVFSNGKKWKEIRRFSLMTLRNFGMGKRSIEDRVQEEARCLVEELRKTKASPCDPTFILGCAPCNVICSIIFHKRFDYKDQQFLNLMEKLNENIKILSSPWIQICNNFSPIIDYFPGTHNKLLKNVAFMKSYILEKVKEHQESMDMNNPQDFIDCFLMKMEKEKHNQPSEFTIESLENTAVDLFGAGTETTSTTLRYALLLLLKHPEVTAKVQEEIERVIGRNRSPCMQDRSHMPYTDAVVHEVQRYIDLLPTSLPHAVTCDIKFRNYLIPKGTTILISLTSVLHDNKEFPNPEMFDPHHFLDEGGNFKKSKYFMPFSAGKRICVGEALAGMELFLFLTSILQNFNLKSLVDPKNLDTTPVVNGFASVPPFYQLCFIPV
Chain of Cytochrome P450 2D6 (Homo sapiens) (P10635 whole entry, looked up): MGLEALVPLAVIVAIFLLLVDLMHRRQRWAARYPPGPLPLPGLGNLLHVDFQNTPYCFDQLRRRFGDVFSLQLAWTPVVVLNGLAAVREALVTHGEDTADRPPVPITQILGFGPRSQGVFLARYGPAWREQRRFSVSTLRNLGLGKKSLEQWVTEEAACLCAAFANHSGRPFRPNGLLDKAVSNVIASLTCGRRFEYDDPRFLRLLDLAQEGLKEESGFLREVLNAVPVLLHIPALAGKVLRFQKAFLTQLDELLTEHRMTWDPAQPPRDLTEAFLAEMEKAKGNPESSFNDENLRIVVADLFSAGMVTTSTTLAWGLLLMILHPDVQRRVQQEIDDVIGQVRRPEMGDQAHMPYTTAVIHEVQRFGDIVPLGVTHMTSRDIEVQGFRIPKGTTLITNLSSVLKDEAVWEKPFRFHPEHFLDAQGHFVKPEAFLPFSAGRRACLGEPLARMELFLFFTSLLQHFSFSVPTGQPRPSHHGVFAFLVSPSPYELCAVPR

In one assay the target is Cytochrome P450 2D6 (Homo sapiens) (UniProt P10635). The experiment in a line: Cytochrome P450 family 2 subfamily D member 6 (CYP2D6) small molecule antagonists: luciferase biochemical (cell-free) qHTS assay (AID 1645840). Also: nearly all actives have a fitted effect of over 55% in size. Also: potency is read from the fitted curve at half-maximal effect. As to conditions: P450-Glo CYP2D6 enzyme, luciferin luminescence, 1 h; series mostly up to 57.4 µM. A digest of the protocol:
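P450-Glo CYP2D6 system: proluciferin substrate converted by enzyme to luciferin, read by luminescence proportional to activity. Enzyme-substrate mix with compound 10 min at room temperature, then NADPH regeneration 1 h before detection reagent.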
In the case of `CCCCC(=O)O[C@H]1CC[C@H]2[C@@H]3CCc4cc(O)ccc4[C@H]3CC[C@]12C`, the Potency result is “inactive”.
On to `Oc1cc(O)cc(O)c1`, for which the Potency result was “inactive”.
Still for that read-out and setting: in the case of `CCOC(C)OCC` it was “inactive”; in that of `CCCCCCOC(=O)c1cccnc1`, 10.7 µM (active).
The same measure, in the same setting: in the case of `COC(=O)[C@@H](N)CS` it was “inactive”.
Take `Cc1cccc(C)c1NC(=O)C1CCCCN1C` (stereo unspecified): the Potency is 9.52 µM (active).
The same measure, in the same setting: in the case of `CN1c2c(nc(N)[nH]c2=O)NCC1CNc1ccc(C(=O)NC(CCC(=O)O)C(=O)O)cc1` (stereo unspecified) it was “inactive”; in that of `NC(=O)OCC(O)COc1ccc(Cl)cc1` (stereo unspecified), “inactive”.
The same measure, in the same setting: in the case of `Nc1nc(=O)n([C@@H]2CS[C@H](CO)O2)cc1F` it was “inactive”; in that of `CC[C@H]1OC(=O)[C@H](C)[C@@H](O[C@H]2C[C@@](C)(OC)[C@@H](O)[C@H](C)O2)[C@H](C)[C@@H](O[C@@H]2O[C@H](C)C[C@H](N(C)C)[C@H]2O)[C@](C)(O)C[C@@H](C)CN(C)[C@H](C)[C@@H](O)[C@]1(C)O`, “inactive”; in that of `CC(=O)NCCCS(=O)(=O)O`, “inactive”.
On to `O=C(CO)[C@@H](O)[C@H](O)[C@@H](O)C(=O)O`, for which the Potency result is “inactive”.
In the case of `CC12CCC(C[N+](C)(CCC[N+](C)(C)C)C1)C2(C)C` (stereo unspecified), the Potency result was “inactive”.
Take `CCOC(=O)C1=C(COCCN)NC(C)=C(C(=O)OC)C1c1ccccc1Cl` (stereo unspecified): the Potency was 16.9 µM (active).

A further assay concerns the target Cytochrome P450 2C9 (Homo sapiens) (UniProt P11712). The assay is described as follows: Cytochrome P450 family 2 subfamily C member 9 (CYP2C9) small molecule antagonists: luciferase biochemical (cell-free) qHTS assay (AID 1645842). Also: nearly all actives have a fitted effect of over 55% in size. Also: potency is read from the fitted curve at half-maximal effect. As to conditions: P450-Glo CYP2C9 enzyme assay, luciferin luminescence; series mostly up to 57.4 µM. A digest of the protocol: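 P450-Glo CYP2C9 system: proluciferin substrate with enzyme in mix containing 0.4% BSA, 10 min at room temperature, then NADPH regeneration solution added and incubated 1 h at 37C. Detection reagent stopped reaction; luminescence read after 20 min as RLU.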
(In general: In qHTS, concentration-response curves come from the screen itself.)
Regarding `CCCCC(=O)O[C@H]1CC[C@H]2[C@@H]3CCc4cc(O)ccc4[C@H]3CC[C@]12C`, the Potency is 19 µM (active).
As for `Oc1cc(O)cc(O)c1`, the Potency result was “inactive”.
As for `Cn1c(O)c(N=NC(N)=S)c2ccccc21`, the Potency was 9.52 µM (active).
Turning to `CCOC(=O)[C@@H](N)CS`, the Potency was 10.7 µM (active).
On the same count and under the same terms, in the case of `CCOC(C)OCC` it was “inactive”; in that of `CC(C)=CCC/C(C)=C/CC/C(C)=C/CC/C(C)=C/CC1=C(C)C(=O)c2ccccc2C1=O`, 8.49 µM (active); in that of `CCCCCCOC(=O)c1cccnc1`, 15.1 µM (active).
For the molecule `COC(=O)[C@@H](N)CS`, the Potency is 9.52 µM (active).
`Cc1cccc(C)c1NC(=O)C1CCCCN1C` (stereo unspecified): the Potency result was “inactive”.
With `CN1c2c(nc(N)[nH]c2=O)NCC1CNc1ccc(C(=O)NC(CCC(=O)O)C(=O)O)cc1` (stereo unspecified), the Potency entry was “inactive”.
Regarding `NC(=O)OCC(O)COc1ccc(Cl)cc1` (stereo unspecified), the Potency entry was “inactive”.
In the case of `Nc1nc(=O)n([C@@H]2CS[C@H](CO)O2)cc1F`, the Potency result was “inactive”.
In the case of `CC[C@H]1OC(=O)[C@H](C)[C@@H](O[C@H]2C[C@@](C)(OC)[C@@H](O)[C@H](C)O2)[C@H](C)[C@@H](O[C@@H]2O[C@H](C)C[C@H](N(C)C)[C@H]2O)[C@](C)(O)C[C@@H](C)CN(C)[C@H](C)[C@@H](O)[C@]1(C)O`, the Potency entry is “inactive”.
Same read-out and setting: in the case of `COC(=O)C(CN)c1c[nH]c2ccc(OC)cc12` (stereo unspecified) it was “inactive”.
On to `CC(=O)NCCCS(=O)(=O)O`, for which the Potency entry is “inactive”.
Regarding `Cc1cc(-c2ccc(N=Nc3c(S(=O)(=O)O)cc4cc(S(=O)(=O)O)cc(N)c4c3O)c(C)c2)ccc1N=Nc1c(S(=O)(=O)O)cc2cc(S(=O)(=O)O)cc(N)c2c1O`, the Potency was 15.1 µM (active).
On the same count and under the same terms, in the case of `Cc1c(C)c2c(c(C)c1OC(=O)CCC(=O)O)CC[C@@](C)(CCC[C@H](C)CCC[C@H](C)CCCC(C)C)O2` it was 21.3 µM (active).
`O=C(CO)[C@@H](O)[C@H](O)[C@@H](O)C(=O)O`: the Potency result was “inactive”.
`O=C(O)c1cc(N=Nc2ccc(O)c(C(=O)O)c2)ccc1O`: the Potency is 10.7 µM (active).
Regarding `CC12CCC(C[N+](C)(CCC[N+](C)(C)C)C1)C2(C)C` (stereo unspecified), the Potency entry is “inactive”.
On the same count and under the same terms, in the case of `CCOC(=O)C1=C(COCCN)NC(C)=C(C(=O)OC)C1c1ccccc1Cl` (stereo unspecified) it was 2.68 µM (active); in that of `C[C@H](NCCc1ccc(O)cc1)[C@H](O)c1ccc(O)cc1`, “inactive”.

System in the next assay: not listed separately
The assay is described as follows: Primary qHTS for inhibitors of nuclear receptor binding SET domain protein 2 (NSD2) in an isogenic RCH-ACV NSD2 p.E1099K mutant (9B) (AID 1645876; active = well fitted curve in the direction sought with a large enough effect; an effect the other way counts as inactive or inconclusive; also: nearly all actives have a fitted effect of over 70% in size). As to conditions: RCH-ACV (leukaemia line) NSD2 E1099K (9B) viability, CellTiter-Glo, 72 h; series mostly up to 44.9 µM.
Consider `COc1ccc([C@@H]2CC(=O)c3c(O)cc(O[C@@H]4O[C@H](CO[C@@H]5O[C@@H](C)[C@H](O)[C@@H](O)[C@H]5O)[C@@H](O)[C@H](O)[C@H]4O)cc3O2)cc1O`, for which the Potency entry was “inactive”.
`CN[C@@H]1[C@@H](O)[C@@H](O[C@@H]2[C@@H](O)[C@H](O[C@H]3O[C@H](CN)[C@@H](O)[C@H](O)[C@H]3O)[C@@H](N)C[C@H]2NC(=O)C(O)CN)OC[C@]1(C)O` (stereo partly specified): the Potency result was “inactive”.
Consider `CN(C)CCOc1ccc(/C(=C(/CCCl)c2ccccc2)c2ccccc2)cc1`, for which the Potency result was “inactive”.
As for `CCC[C@@H]1C[C@@H](C(=O)N[C@@H]([C@H]2O[C@H](SC)[C@H](O)[C@@H](O)[C@H]2O)[C@H](C)Cl)N(C)C1`, the Potency result is “inactive”.
The same measure, in the same setting: in the case of `C=CC[N+]1([C@H]2C[C@H]3[C@@H]4CC[C@H]5C[C@H](O)[C@@H](N6CCOCC6)C[C@]5(C)[C@H]4CC[C@]3(C)[C@H]2OC(C)=O)CCCC1` it was “inactive”; in that of `CC(C)Cc1ccc([C@@H](C)C(=O)NS(C)(=O)=O)cc1`, “inactive”; in that of `CC[C@H](CC[C@@H](C)[C@H]1CC[C@H]2[C@@H]3CC=C4C[C@@H](O)CC[C@]4(C)[C@H]3CC[C@]12C)C(C)C`, “inactive”.
Consider `CC[C@H]1OC(=O)[C@H](C)[C@@H](O[C@H]2C[C@@](C)(OC)[C@@H](O)[C@H](C)O2)[C@H](C)[C@@H](O[C@@H]2O[C@H](C)C[C@H](N(C)C)[C@H]2O)[C@](C)(O)C[C@@H](C)CN(C)[C@H](C)[C@@H](O)[C@]1(C)O`, for which the Potency entry is “inactive”.
Still for that read-out and setting: in the case of `CC(=O)NCCCS(=O)(=O)O` it was “inactive”; in that of `N[C@@H](Cc1cc(I)c(Oc2ccc(O)c(I)c2)c(I)c1)C(=O)O`, “inactive”.
